Results on 16 compounds are retold here after ChEMBL document CHEMBL1961873, “Compounds: GSK PKIS; Assays: Nanosyn kinase panel” (2012).

In test [1] the target is T1, Muscle, skeletal receptor tyrosine-protein kinase (Homo sapiens) (UniProt O15146).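 Note: reported value is the mean percent inhibition of MuSK kinase.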
T1 sequence (whole entry): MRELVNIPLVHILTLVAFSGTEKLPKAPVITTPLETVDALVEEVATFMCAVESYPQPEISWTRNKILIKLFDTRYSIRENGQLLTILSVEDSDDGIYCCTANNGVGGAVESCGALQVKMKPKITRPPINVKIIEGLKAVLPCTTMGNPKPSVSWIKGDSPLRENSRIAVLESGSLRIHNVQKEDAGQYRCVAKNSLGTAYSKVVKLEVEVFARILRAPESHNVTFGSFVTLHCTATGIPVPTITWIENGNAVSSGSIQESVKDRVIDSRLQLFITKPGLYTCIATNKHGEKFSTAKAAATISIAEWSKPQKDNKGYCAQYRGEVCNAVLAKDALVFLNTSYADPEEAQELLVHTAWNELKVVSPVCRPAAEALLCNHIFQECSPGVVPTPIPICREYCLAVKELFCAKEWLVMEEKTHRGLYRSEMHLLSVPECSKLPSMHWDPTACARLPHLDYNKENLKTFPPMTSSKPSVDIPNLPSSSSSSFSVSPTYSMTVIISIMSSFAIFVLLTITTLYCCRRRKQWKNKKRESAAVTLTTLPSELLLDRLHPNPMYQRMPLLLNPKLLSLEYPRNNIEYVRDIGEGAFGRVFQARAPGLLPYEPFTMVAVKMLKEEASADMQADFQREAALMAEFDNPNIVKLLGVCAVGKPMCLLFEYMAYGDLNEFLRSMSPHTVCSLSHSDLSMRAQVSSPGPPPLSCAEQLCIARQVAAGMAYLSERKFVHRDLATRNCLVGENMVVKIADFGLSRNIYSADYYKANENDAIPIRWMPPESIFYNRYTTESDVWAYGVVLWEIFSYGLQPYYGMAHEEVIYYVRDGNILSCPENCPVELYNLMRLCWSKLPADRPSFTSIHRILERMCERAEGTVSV
Particulars: at 1 µM.

In test [2] the target is Platelet-derived growth factor receptor alpha (Homo sapiens) (UniProt P16234). Particulars: at 0.1 µM.
Sequence of Platelet-derived growth factor receptor alpha (Homo sapiens) (P16234 whole entry): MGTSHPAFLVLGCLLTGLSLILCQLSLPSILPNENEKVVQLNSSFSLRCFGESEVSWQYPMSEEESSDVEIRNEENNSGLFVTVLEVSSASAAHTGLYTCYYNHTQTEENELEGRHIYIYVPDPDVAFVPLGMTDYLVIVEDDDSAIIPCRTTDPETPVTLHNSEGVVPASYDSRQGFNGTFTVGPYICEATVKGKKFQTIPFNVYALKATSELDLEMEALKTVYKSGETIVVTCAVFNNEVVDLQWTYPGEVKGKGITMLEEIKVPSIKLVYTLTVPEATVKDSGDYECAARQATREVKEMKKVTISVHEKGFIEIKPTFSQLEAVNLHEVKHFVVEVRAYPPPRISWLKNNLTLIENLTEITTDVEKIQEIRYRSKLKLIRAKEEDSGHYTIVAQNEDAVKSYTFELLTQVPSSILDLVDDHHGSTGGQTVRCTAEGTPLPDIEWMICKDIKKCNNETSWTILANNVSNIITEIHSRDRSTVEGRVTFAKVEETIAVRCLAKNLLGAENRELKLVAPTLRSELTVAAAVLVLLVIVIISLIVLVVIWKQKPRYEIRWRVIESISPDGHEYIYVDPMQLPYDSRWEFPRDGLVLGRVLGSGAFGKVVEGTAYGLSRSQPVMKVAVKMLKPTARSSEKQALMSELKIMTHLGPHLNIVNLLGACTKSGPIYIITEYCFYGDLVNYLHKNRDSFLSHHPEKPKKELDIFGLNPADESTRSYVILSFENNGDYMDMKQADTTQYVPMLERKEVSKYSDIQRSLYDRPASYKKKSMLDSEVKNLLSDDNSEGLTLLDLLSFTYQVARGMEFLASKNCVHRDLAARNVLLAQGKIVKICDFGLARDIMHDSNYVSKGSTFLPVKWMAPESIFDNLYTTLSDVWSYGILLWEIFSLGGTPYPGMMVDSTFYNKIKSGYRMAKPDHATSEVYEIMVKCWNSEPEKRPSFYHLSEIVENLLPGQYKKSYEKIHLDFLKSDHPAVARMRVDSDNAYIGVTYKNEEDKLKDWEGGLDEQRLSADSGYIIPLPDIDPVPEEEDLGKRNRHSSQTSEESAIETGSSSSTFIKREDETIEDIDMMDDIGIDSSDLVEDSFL
The target is the same in test [3]. Particulars: at 1 µM.
Test [4] concerns Platelet-derived growth factor receptor alpha (Homo sapiens), P16234 [D842V]. Conditions: at 0.1 µM.
Sequence of Platelet-derived growth factor receptor alpha (Homo sapiens), P16234 [D842V] (P16234 whole entry D842V): as the sequence (P16234 whole entry) above, with D842V counted along it
The test system is the same in test [5]. Conditions: at 1 µM.
Test [6] relates to Platelet-derived growth factor receptor alpha (Homo sapiens), P16234 [T674I]. Particulars: at 0.1 µM.
Sequence of Platelet-derived growth factor receptor alpha (Homo sapiens), P16234 [T674I] (P16234 whole entry T674I): as the sequence (P16234 whole entry) above, with T674I counted along it
For test [7] the test system is unchanged. Particulars: at 1 µM.
In test [8] the test system is Platelet-derived growth factor receptor alpha (Homo sapiens), P16234 [V561D]. Particulars: at 0.1 µM.
Sequence of Platelet-derived growth factor receptor alpha (Homo sapiens), P16234 [V561D] (P16234 whole entry V561D): as the sequence (P16234 whole entry) above, with V561D counted along it
Test [9] shares this test system. Conditions: at 1 µM.
Test [10] has as its target Platelet-derived growth factor receptor beta (Homo sapiens) (UniProt P09619). Particulars: at 0.1 µM.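 Note: reported value is the mean percent inhibition of the kinase.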

Sequence of Platelet-derived growth factor receptor beta (Homo sapiens) (P09619 whole entry): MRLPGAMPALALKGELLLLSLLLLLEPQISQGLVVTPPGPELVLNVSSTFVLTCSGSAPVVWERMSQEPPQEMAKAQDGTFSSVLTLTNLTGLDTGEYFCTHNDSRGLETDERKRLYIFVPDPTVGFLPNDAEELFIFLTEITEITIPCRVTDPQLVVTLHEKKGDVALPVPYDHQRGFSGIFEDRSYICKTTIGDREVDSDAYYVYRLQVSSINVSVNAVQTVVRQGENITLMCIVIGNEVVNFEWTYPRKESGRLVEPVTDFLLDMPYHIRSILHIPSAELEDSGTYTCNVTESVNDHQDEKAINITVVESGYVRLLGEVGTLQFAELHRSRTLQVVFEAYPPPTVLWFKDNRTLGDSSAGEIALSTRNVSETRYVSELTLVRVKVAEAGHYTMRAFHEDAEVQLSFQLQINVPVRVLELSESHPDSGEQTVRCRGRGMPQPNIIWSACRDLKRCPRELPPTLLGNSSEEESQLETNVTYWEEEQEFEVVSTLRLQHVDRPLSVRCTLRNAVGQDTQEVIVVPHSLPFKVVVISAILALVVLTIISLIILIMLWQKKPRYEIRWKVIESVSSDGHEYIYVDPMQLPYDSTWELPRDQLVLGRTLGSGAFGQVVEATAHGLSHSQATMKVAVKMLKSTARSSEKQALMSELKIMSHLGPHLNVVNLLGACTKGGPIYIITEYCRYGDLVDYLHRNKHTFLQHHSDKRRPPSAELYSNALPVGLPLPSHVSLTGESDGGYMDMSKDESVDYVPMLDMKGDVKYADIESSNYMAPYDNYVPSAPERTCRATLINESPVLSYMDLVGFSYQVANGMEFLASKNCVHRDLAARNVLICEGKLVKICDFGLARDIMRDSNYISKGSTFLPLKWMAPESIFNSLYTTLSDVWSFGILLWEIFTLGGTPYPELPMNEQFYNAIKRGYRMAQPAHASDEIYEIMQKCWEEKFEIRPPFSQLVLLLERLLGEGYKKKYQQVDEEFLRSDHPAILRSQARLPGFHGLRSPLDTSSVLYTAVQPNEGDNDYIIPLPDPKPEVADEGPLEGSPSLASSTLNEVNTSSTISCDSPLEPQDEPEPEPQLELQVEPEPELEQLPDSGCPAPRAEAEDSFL

In the case of `COC(=O)c1ccc2c(c1)C(=Cc1cc(Br)c(O)c(Br)c1)C(=O)N2`, the inhibition in test [1] is 8.06%; in [2], 5.39%; in test [3] it was 16.1%; in test [4], 2.33%; in [5], 12.2%; in [6], 1.96%. The inhibition in test [7] was 3.91%; in test [8], 4.32%; in [9], 12.3%; in test [10], 1.55%.

As for `CCCN1CCCC(c2ccc(Nc3nc(Nc4cc(F)ccc4C(N)=O)c4cc[nH]c4n3)c(OC)c2)C1` (stereo not given), the inhibition in test [1] turned out to be 12.2%; in test [2], 10.1%; in test [3], 38.3%; in test [4], 8.12%; in test [5], 39.9%; in test [6], 5.49%. For the same compound, the inhibition was 8.24% in [7], 6.86% in test [8], 33.1% in [9] and 6.16% in test [10].

Regarding `CCS(=O)(=O)c1ccc(OC)c(Nc2nccc(N(C)c3ccc4c(C)n[nH]c4c3)n2)c1`, the inhibition in test [1] amounted to 1.07%; in [2], 22.9%; in [3], 67.5%; in [4], 21.8%; in test [5], 74.3%; in test [6], 5.5%. For the same compound, the inhibition in [7] turned out to be 12.5%; in [8], 20.5%; in test [9] it was 69.5%; in [10] it was 20.9%.

As for `NS(=O)(=O)c1cccc(-c2cc3ccncc3cc2OCc2ccccc2)c1`, the inhibition in test [1] was 4.58%; in test [2], 13.6%; in test [3] it was 17.2%; in [4] it was 2.28%; in test [5], 4.36%; in test [6], 14.8%. Besides, the inhibition was 6.72% in test [7], 2.61% in [8], 9.52% in [9] and 7.66% in test [10].

With `ON=C1CCc2cc(-c3nc(C4CCNCC4)[nH]c3-c3ccncc3)ccc21`, the inhibition was found to be 1.9% in test [1]; 2.97% in test [2]; 10.5% in test [3]; 2.44% in [4]; 6.66% in test [5]; 1% in [6]. Further, the inhibition in [7] was 0.52%; in [8], 1.54%; in test [9], 6.14%; in test [10], 4.22%.

As for `Cc1ccc(Nc2ccnc(Nc3cccc(C(N)=O)c3)n2)cc1O`, the inhibition is 26.7% in test [1]; 48.1% in [2]; 82.3% in test [3]; 48.4% in test [4]; 88.5% in test [5]; 6.94% in [6]. Also, the inhibition in test [7] is 26.3%; in test [8] it was 46.3%; in [9], 87.2%; in test [10], 54.7%.

For `O=C1Nc2ccccc2/C1=C/Nc1ccc2[nH]c(=O)[nH]c2c1`, the inhibition in test [1] came out at 29.5%; in [2], 26.1%; in test [3], 65.3%; in test [4], 18%; in test [5], 69.2%; in test [6], 18.2%. The inhibition in [7] is 80.1%; in [8] it was 26.1%; in test [9] it was 69.8%; in [10], 19.7%.

With `N#Cc1cccc(Nc2nccc(-c3cnn4ncccc34)n2)c1`, the inhibition was 24.6% in [1]; 16.3% in test [2]; 52.5% in test [3]; 10.5% in test [4]; 48.8% in [5]; 15.7% in [6]. Moreover, the inhibition in test [7] came to 60.5%; in test [8], 23.3%; in [9] it was 59.9%; in [10], 27.2%.

For the compound `Cc1ccc2c(-c3ccnc(Nc4cccc(C(F)(F)F)c4)n3)c(-c3ccccc3)nn2n1`, the inhibition in test [1] turned out to be 5.46%; in test [2] it was 13.9%; in test [3] it was 61%; in [4], 10.5%; in test [5], 38.4%; in test [6], 3.21%. Further, the inhibition in test [7] came to 9.14%; in test [8] it was 14.2%; in test [9], 52%; in test [10], 35.4%.

For the compound `Cc1ccc(O)cc1Nc1ccnc2ccc(S(C)(=O)=O)cc12`, the inhibition in test [1] came out at 5.56%; in test [2], 72.2%; in [3] it was 85%; in test [4], 88.8%; in test [5], 97.1%; in [6], 7.4%. The inhibition in test [7] was 14.8%; in test [8] it was 84.7%; in [9] it was 95%; in [10] it was 63.8%.

With `Cc1ccc(C(=O)NC2CC2)cc1-c1ccc2[nH]ncc2c1`, the inhibition in test [1] amounted to 2.51%; in test [2] it was 2.1%; in test [3] it was 13.4%; in [4] it was 1.95%; in test [5], 4.58%; in test [6] it was 1.44%. In addition, the inhibition in test [7] came out at 2.76%; in test [8], 3.49%; in test [9] it was 13.8%; in [10] it was 1.82%.

On to `Nc1nccc(-c2c(-c3ccc(F)cc3)nn3cc(C(F)(F)F)ccc23)n1`, for which the inhibition was -0.61% in [1]; 5.02% in test [2]; 5.93% in test [3]; 0.17% in [4]; 0.96% in test [5]; -0.84% in test [6]. For the same compound, the inhibition in test [7] was determined as 1.89%; in test [8], 1.05%; in test [9] it was 1.99%; in [10] it was 0.39%.

Consider `CN(C)c1cc2c(Nc3ccc4c(cnn4Cc4ccccc4)c3)ncnc2cn1`, for which the inhibition in test [1] came out at 1.56%; in [2] it was 0%; in [3], 8.21%; in test [4], 0.65%; in test [5], 4.51%; in [6], 3.93%. The inhibition is 8.69% in test [7], 0.81% in test [8], 6.19% in test [9] and -1% in test [10].

With `C[C@@H](Oc1cc(-n2cnc3ccc(OCC4CCN(C)CC4)cc32)sc1C(N)=O)c1ccccc1C(F)(F)F`, the inhibition in test [1] amounted to 76%; in test [2], 25.1%; in test [3] it was 69.4%; in test [4], 18.1%; in test [5], 65.6%; in test [6] it was 4.88%. Further, the inhibition came to 46% in test [7], 17.7% in test [8], 66.2% in test [9] and 56.3% in [10].

For `Nc1ccc(C#Cc2cncnc2Nc2ccc(OCc3cccc(F)c3)c(Cl)c2)cc1`, the inhibition in [1] is -0.75%; in [2], 3.02%; in test [3], 5.52%; in test [4] it was 2.77%; in test [5], 2.86%; in test [6], 3.22%. In addition, the inhibition was found to be 5.56% in test [7], 1.6% in test [8], 3.26% in test [9] and 3.04% in [10].

Regarding `CN(C)C(=O)O[C@@H]1CN[C@@H](C#Cc2cc3ncnc(Nc4ccc(OCc5cccc(F)c5)c(Cl)c4)c3s2)C1`, the inhibition in [1] was determined as 1.14%; in test [2], 3.88%; in test [3], 7.94%; in test [4], 0.63%; in [5], 1.66%; in test [6], 1%. For the same compound, the inhibition was 0.01% in [7], 0.98% in [8], 5.29% in test [9] and 5.61% in test [10].

Usually inhibition stands for the change of the read-out against control, counted positive when it falls.
